From PubChem BioAssay AID1942 (Johns Hopkins Ion Channel Center, 2009) come the findings set out here.

In all, about 2,400 compounds went through this assay and about 580 (24%) were called active.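 The calls were made as follows: active = activity change at or above the mean plus 3 SD of buffer wells without dofetilide, per plate; inactive = the rest.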 A selection follows.

Potassium voltage-gated channel subfamily KQT member 2 (Rattus norvegicus), sequence (O88943 whole entry, looked up): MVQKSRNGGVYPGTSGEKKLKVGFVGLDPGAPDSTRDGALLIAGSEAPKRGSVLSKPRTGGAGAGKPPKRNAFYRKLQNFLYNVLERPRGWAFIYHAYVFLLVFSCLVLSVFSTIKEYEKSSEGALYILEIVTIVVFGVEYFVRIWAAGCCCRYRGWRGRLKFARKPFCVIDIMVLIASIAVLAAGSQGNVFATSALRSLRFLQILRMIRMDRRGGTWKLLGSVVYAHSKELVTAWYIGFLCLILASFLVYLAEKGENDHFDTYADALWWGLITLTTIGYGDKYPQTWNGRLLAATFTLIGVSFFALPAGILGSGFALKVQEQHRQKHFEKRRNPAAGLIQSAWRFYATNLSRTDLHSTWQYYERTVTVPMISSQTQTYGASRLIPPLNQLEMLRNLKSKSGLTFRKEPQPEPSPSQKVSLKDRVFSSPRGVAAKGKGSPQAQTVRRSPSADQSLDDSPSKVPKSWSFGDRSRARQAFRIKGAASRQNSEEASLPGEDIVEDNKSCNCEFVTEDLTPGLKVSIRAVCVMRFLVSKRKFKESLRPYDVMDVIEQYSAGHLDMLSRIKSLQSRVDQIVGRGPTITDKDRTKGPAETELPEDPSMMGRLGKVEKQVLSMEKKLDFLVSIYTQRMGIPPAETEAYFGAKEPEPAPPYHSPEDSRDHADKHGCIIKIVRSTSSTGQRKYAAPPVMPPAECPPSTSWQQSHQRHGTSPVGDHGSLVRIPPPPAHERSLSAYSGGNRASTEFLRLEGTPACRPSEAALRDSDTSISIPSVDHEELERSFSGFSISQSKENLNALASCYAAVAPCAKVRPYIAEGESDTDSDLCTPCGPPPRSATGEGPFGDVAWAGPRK

This assay has as its target Potassium voltage-gated channel subfamily KQT member 2 (Rattus norvegicus) (UniProt O88943). The assay can be described thus: rat KCNQ2 channel activation by compounds alone, confirmation, counter-screen for hERG block protector project, cell-based, CHO, FluxOR thallium flux (AID 1942).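 Also: normalized value minus buffer-control mean plus three SD of buffer wells.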 The note with it: CHO-KCNQ2 cells, FluxOR thallium flux fluorescence; at 10 µM; stronger effect = higher value. A general note: A counterscreen serves to expose hits that act by an unwanted route or on another target.
As for `Cc1cccc(OCC(=O)NC2CCCc3ccccc32)c1C` (configuration not stated), the activity change, less the hit threshold was -34.2% (inactive).

`S=c1[nH]c(-c2ccccc2)cn1/N=C/c1cccc2ccccc12`: the activity change, less the hit threshold is -7.9% (inactive).

`CCCNC(=O)N(C)c1nncnc1C(=O)NC`: the activity change, less the hit threshold is -17.3% (inactive).

In the case of `CC(=O)N1c2ccc(N=Cc3cc(Br)cc(Br)c3O)cc2CC1C` (configuration not stated), the activity change, less the hit threshold was 0.4% (active).

On to `Cc1ccc(CNC(=O)CN(C(=O)C2(C)CC(=O)N=C3C=CC=CN32)c2ccccc2F)cc1` (configuration not stated), for which the activity change, less the hit threshold was -10.9% (inactive).

Consider `O=C(N/N=C/c1ccc(OC(F)F)cc1)C1=COCCO1`, for which the activity change, less the hit threshold is -10.9% (inactive).

As to `CCCCC(=O)Nc1ccc(NCc2ccc(C)s2)cc1`, the activity change, less the hit threshold was 42.5% (active).

As to `COc1ccc(C(=O)CC(=O)C(=O)Nc2ccc(Cl)cc2)cc1`, the activity change, less the hit threshold was -2.1% (inactive).

Regarding `c1ccc(-c2n[nH]c(-c3ccccn3)n2)cc1`, the activity change, less the hit threshold was 5.9% (active).

For the molecule `CSC(=S)N/N=C/c1ccc(Br)cc1`, the activity change, less the hit threshold is -6.8% (inactive).

Consider `O=C1c2ccccc2C(=O)N1CCc1nc(-c2ccccn2)no1`, for which the activity change, less the hit threshold is -15.6% (inactive).

As for `CC(=O)c1cc(N2CCC(C(=O)O)CC2)ccc1[N+](=O)[O-]`, the activity change, less the hit threshold is -24.9% (inactive).

With `COC(=O)c1c(NS(=O)(=O)Cc2ccccc2)sc2c1CCCC2`, the activity change, less the hit threshold was 42.1% (active).

On to `CCCOc1ccc(C(=O)NNC(=S)NC(=O)c2ccccc2)cc1`, for which the activity change, less the hit threshold is -24.3% (inactive).

Consider `CCOC(=O)N1CCN(C(=O)CSc2nnc(-c3ccccc3OC)o2)CC1`, for which the activity change, less the hit threshold is -10.3% (inactive).

Consider `COc1ccc(C(=O)NCC(=O)OCn2nnc3ccccc3c2=O)cc1OC`, for which the activity change, less the hit threshold is -17.7% (inactive).

As to `CNC(=O)COC(=O)c1cccc(S(=O)(=O)N2CCN(c3ccc(F)cc3)CC2)c1`, the activity change, less the hit threshold was -11.1% (inactive).

Turning to `O=C(OCc1ccccc1)C1=NNC2C(=O)N(c3ccc(Br)cc3)C(=O)C12` (configuration not stated), the activity change, less the hit threshold is -11.1% (inactive).

`COc1ccccc1C(=O)NNC(=O)C(=O)NC1CCCCC1`: the activity change, less the hit threshold was 49.7% (active).

Consider `CC(Oc1ccc(Br)cc1Br)C(=O)Nc1cccnc1` (configuration not stated), for which the activity change, less the hit threshold was -16.3% (inactive).

Consider `Cc1cccc(N2CCN(C(=O)CNC(=O)c3cccc([N+](=O)[O-])c3)CC2)c1C`, for which the activity change, less the hit threshold is -27.6% (inactive).

`COC(=O)CSc1nnc(COc2ccc3ccccc3c2)o1`: the activity change, less the hit threshold was -16% (inactive).

In the case of `O=C(CSc1cccc2cccnc12)N/N=C/c1cccnc1`, the activity change, less the hit threshold is -18.6% (inactive).

Regarding `Nc1cccc(Oc2cnccn2)c1`, the activity change, less the hit threshold is -17.9% (inactive).

Take `CN(C)c1oc(-c2ccccc2[N+](=O)[O-])nc1C#N`: the activity change, less the hit threshold is -6.7% (inactive).

For `CN(CCc1ccccn1)C(=O)CCC1CCCN(C(=O)c2ccsc2)C1` (configuration not stated), the activity change, less the hit threshold was -13.1% (inactive).

With `CC1(C)Cc2c(sc3[nH]c(=S)n(Cc4ccccc4)c(=O)c23)CO1`, the activity change, less the hit threshold was 11.3% (active).

As for `CC(=O)N1CCCc2cc(S(=O)(=O)NCc3ccc(C)cc3)ccc21`, the activity change, less the hit threshold was -9.9% (inactive).

As for `S=c1nn[nH]n1C12CC3CC(CC(C3)C1)C2`, the activity change, less the hit threshold was 21.6% (active).

For `CCC(C)(C(=O)NC1CCCC1)N(C(=O)c1ccccn1)c1ccccc1` (configuration not stated), the activity change, less the hit threshold is -13% (inactive).

Regarding `Cc1ccc(Nc2nc(C)cs2)cc1`, the activity change, less the hit threshold is -9.5% (inactive).

In the case of `Cc1ccc(C)c(NC(=S)NNC(=O)c2csc3c2CCC(C)C3)c1` (configuration not stated), the activity change, less the hit threshold was 14.5% (active).

As for `O=c1cc(CN2CCN(S(=O)(=O)c3ccc4c(c3)OCCO4)CC2)c2ccc(O)cc2o1`, the activity change, less the hit threshold is -20% (inactive).

On to `CCOC(=O)N1CCN(C(=O)CCn2c(=S)[nH]c3ccsc3c2=O)CC1`, for which the activity change, less the hit threshold was -2.5% (inactive).

For `Cc1cc(C)c(-c2cc(NC(=O)COC(=O)c3ccc(NC(=O)CC#N)cc3)n(-c3ccccc3)n2)cc1C`, the activity change, less the hit threshold was -22.1% (inactive).

Take `CC(C)(C)c1csc(NC(=O)C2=COCCO2)n1`: the activity change, less the hit threshold is -13% (inactive).

For the molecule `Nc1ncnc(NC2CCS(=O)(=O)C2)c1[N+](=O)[O-]` (configuration not stated), the activity change, less the hit threshold was -11.2% (inactive).

Turning to `Cc1ccc(OCc2ccoc2C(=O)O)cc1C`, the activity change, less the hit threshold is 23.9% (active).

As for `Cc1cc(C(F)(F)F)c2sc(N)nc2n1`, the activity change, less the hit threshold is -4.4% (inactive).

Consider `Cc1occc1C(=O)NNC(=S)NC(=O)COc1ccc(Cl)cc1Cl`, for which the activity change, less the hit threshold was 64.9% (active).

Turning to `CC(=O)Nc1ccc(S(=O)(=O)NC2(C(F)(F)F)C(=O)Nc3c2c(=O)[nH]c(=O)n3C)cc1` (configuration not stated), the activity change, less the hit threshold was -12.3% (inactive).

For the molecule `Cc1cc(NC(=O)CSc2ccc(-c3ccc(F)cc3)nn2)no1`, the activity change, less the hit threshold was -18.3% (inactive).

Turning to `Cc1ccc2c(c1)N(CCC(=O)NCc1cccnc1)C(=O)CO2`, the activity change, less the hit threshold is -10.8% (inactive).

As to `CCOc1ccc(-n2c(C)c(C(C)=O)c3cc(O)ccc32)cc1`, the activity change, less the hit threshold was -2.3% (inactive).

For the molecule `S=C(NCc1ccco1)N1CCN(c2nc(-c3ccccc3)cs2)CC1`, the activity change, less the hit threshold is -24.1% (inactive).

Take `CC1CCCCC1NC(=S)NC(=O)c1sc2ccccc2c1Cl` (configuration not stated): the activity change, less the hit threshold is -10% (inactive).

Take `CC(C)(C)c1ccc(C(=O)NC(=S)N2CCCC2)cc1`: the activity change, less the hit threshold was -7.6% (inactive).

For the molecule `O=C(NN=C1c2ccccc2-c2ccccc21)c1ccccc1`, the activity change, less the hit threshold is 0% (inactive).

Regarding `Cc1nn(CCC(=O)NNC(=S)Nc2ccc(F)cc2)c(C)c1[N+](=O)[O-]`, the activity change, less the hit threshold is -18.9% (inactive).

For the molecule `Nc1nc(Br)c2c(F)cccc2c1-c1ccc(Cl)cc1`, the activity change, less the hit threshold was -21.1% (inactive).

As to `Cn1c(NNC(=O)C(c2ccccc2)c2ccccc2)cc(=O)n(C)c1=O`, the activity change, less the hit threshold was -1.8% (inactive).

As to `CCCN1C(=O)/C(=C/c2ccc(C)s2)NC1=S`, the activity change, less the hit threshold was 80.4% (active).

As for `CC1c2nc3ccccc3n2C(CC(=O)NCCCN2CCOCC2)C(=O)N1Cc1ccccc1` (configuration not stated), the activity change, less the hit threshold is -19.4% (inactive).

For the molecule `COc1cc(/C=C/C(=O)N[C@@H](Cc2c[nH]c3ccccc23)C(=O)O)ccc1O`, the activity change, less the hit threshold was -15.9% (inactive).

For `COc1ccc(N(CC(=O)N2CCN(Cc3ccccc3)CC2)S(C)(=O)=O)cc1OC`, the activity change, less the hit threshold is -16.5% (inactive).

Regarding `C=C(C)CNC(=S)NN=C1c2ccccc2-c2ccccc21`, the activity change, less the hit threshold was -7.1% (inactive).

With `COCCn1c(=S)[nH]c2sc3c(c2c1=O)CCCC3`, the activity change, less the hit threshold was 31.9% (active).

`O=Cc1cc(-c2ccccc2)[nH]c1-c1ccccc1`: the activity change, less the hit threshold is -15.3% (inactive).

For `Cc1ccccc1CC(=O)NC1CCN(Cc2ccccc2)CC1`, the activity change, less the hit threshold was -25.3% (inactive).

Regarding `O=C(/C=C/Nc1ccc(F)c(F)c1)c1cccs1`, the activity change, less the hit threshold was -17.4% (inactive).

Turning to `Cc1ccc(C(C)NC(=O)c2cccs2)cc1C` (configuration not stated), the activity change, less the hit threshold is 4% (active).

As for `COc1cccc2sc(Nc3nnc(-c4cccs4)o3)nc12`, the activity change, less the hit threshold is 53.9% (active).

Consider `Cc1oc(-c2cccs2)nc1CN1CCC(C(=O)N2CCCC2)CC1`, for which the activity change, less the hit threshold was -17.4% (inactive).

As to `COC(=O)Nc1c(-c2ccccc2)nc2ccccn12`, the activity change, less the hit threshold was -17% (inactive).

Turning to `O=C(c1cncc(Br)c1)N1CCc2ccccc2C1`, the activity change, less the hit threshold was -24.3% (inactive).

Consider `COCCCNC(=O)CCc1nnc(Cc2ccc(-c3ccccc3)cc2)o1`, for which the activity change, less the hit threshold was -5.1% (inactive).

As to `O=c1c2cc(Br)ccc2nc(-c2ccccc2)n1O`, the activity change, less the hit threshold is 36.9% (active).

With `Cc1cc(C)n(-c2nc3sc4c(c3c(=O)[nH]2)CCCC4)n1`, the activity change, less the hit threshold is 6.2% (active).

In the case of `COc1ccc(C)cc1-n1nnnc1SCc1nc2ccccc2c(=O)[nH]1`, the activity change, less the hit threshold was -22% (inactive).

Regarding `COc1ccc(C(=O)NNC(=O)C(=O)Nc2ccc(C)c(Cl)c2)cc1`, the activity change, less the hit threshold was -0.2% (inactive).

In the case of `O=C(Nc1ccc(-c2csc(Nc3cccc(C(F)(F)F)c3)n2)cc1)c1ccccc1`, the activity change, less the hit threshold was -23.8% (inactive).

On to `Cn1cnnc1SCC(=O)NCc1ccccc1`, for which the activity change, less the hit threshold was -24.1% (inactive).

Consider `Cc1ccc(C(=O)Sc2cccccc2=O)cc1`, for which the activity change, less the hit threshold was 78.4% (active).

In the case of `COc1ccc(CCn2c(S)nc3ccccc3c2=O)cc1`, the activity change, less the hit threshold is -6.5% (inactive).

For the molecule `O=C(NC(=S)Nc1cccnc1)c1cc2ccccc2o1`, the activity change, less the hit threshold was 10.1% (active).

As for `CCOc1ccccc1NC(=O)C(=O)CC(=O)c1cccc(OC)c1`, the activity change, less the hit threshold was -8.6% (inactive).

For the molecule `S=c1nc[nH]c2c1sc1nc(N3CCOCC3)c3c(c12)CCCC3`, the activity change, less the hit threshold is 43.5% (active).

On to `Cc1cccc(NC(=S)NC(=O)c2ccc(Br)o2)c1`, for which the activity change, less the hit threshold was 46.1% (active).

For the molecule `Cc1cccc(/C=N/n2c(COc3ccccc3)n[nH]c2=S)c1`, the activity change, less the hit threshold is -13.8% (inactive).

`O=C(COc1ccc(Br)cc1Cl)NC(=S)N1CCc2ccccc21`: the activity change, less the hit threshold is -14.2% (inactive).

Regarding `C=CCN(c1cccc(C(F)(F)F)c1)S(=O)(=O)c1cccc(C(=O)OCC(=O)Nc2ccccc2)c1`, the activity change, less the hit threshold was -0.5% (inactive).

Consider `O=C(Nc1ccccc1C(=O)O)c1cccc(NC(=O)c2ccccc2Br)c1`, for which the activity change, less the hit threshold was -16% (inactive).

In the case of `c1ccc(Oc2cccc(OCCn3cncn3)c2)cc1`, the activity change, less the hit threshold is -14.9% (inactive).

Regarding `Cc1cc(C(=O)NCc2ccc(S(N)(=O)=O)cc2)ccc1[N+](=O)[O-]`, the activity change, less the hit threshold was -13.6% (inactive).

Turning to `Cc1cc(OCC(=O)Nc2cc(S(=O)(=O)N3CCOCC3)ccc2N2CCCC2)ccc1C(C)C`, the activity change, less the hit threshold is -14.1% (inactive).

With `COc1ccc(NC(=O)C(=O)NNC(=O)C(C)Oc2ccc(Cl)cc2Cl)cc1` (configuration not stated), the activity change, less the hit threshold was 32.6% (active).

As for `COc1cc(C(=O)Nc2ccc(O)cc2C(=O)O)ccc1OC(C)=O`, the activity change, less the hit threshold is -10.8% (inactive).

On to `CSc1nc2c(c(=O)[nH]1)C(c1ccc(Cl)cc1)CC(=O)N2` (configuration not stated), for which the activity change, less the hit threshold is -14% (inactive).

For the molecule `O=C(c1ccccc1)c1nccn1-c1ccc(Cl)nn1`, the activity change, less the hit threshold is -7.9% (inactive).

On to `O=C(COc1ccc2c3c(c(=O)oc2c1)CCC3)N[C@@H](Cc1ccccc1)C(=O)O`, for which the activity change, less the hit threshold was 8.1% (active).

As for `Cc1ccccc1C(=O)c1cn[nH]c1-c1ccccc1O`, the activity change, less the hit threshold was -32.5% (inactive).

In the case of `CCOC(=O)Cc1csc(NC(=S)NC(=O)c2ccccc2Br)n1`, the activity change, less the hit threshold is 9.2% (active).

Turning to `CCCNS(=O)(=O)c1ccc(OCC(=O)Nc2ccc3c(c2)OCCO3)cc1`, the activity change, less the hit threshold is -11.5% (inactive).

On to `O=C(NC(=S)Nc1nc2ccc(F)cc2s1)c1ccco1`, for which the activity change, less the hit threshold is 59.7% (active).

On to `CC(C)(C)C1(O)CC(C(F)(F)F)=NN1C(=O)Cc1ccc([N+](=O)[O-])cc1` (configuration not stated), for which the activity change, less the hit threshold was -20.8% (inactive).

`Cc1ccc(C(=O)NC(C)c2ccc(C)c(C)c2)s1` (configuration not stated): the activity change, less the hit threshold was 24.3% (active).

Regarding `O=C(Nc1ccc(Cl)cc1)Nn1cnnc1`, the activity change, less the hit threshold was -22.2% (inactive).
